Inconclusive results are not listed. Activity calls are given as the source filed them. How the source made its calls, unless noted: active means hit-call score of the fitted dose curve at least 0.9, where 1 is the maximum; inconclusive means response in the unintended direction; inactive means score below 0.9.
How the values were obtained:
[1] = target: human Dopamine Transporter (DAT), SLC6A3 (gene 6531) (UniProt Q01959); assay: NVS_TR_hDAT: NovaScreen (NVS) Transporter Assay for human Dopamine Transporter (DAT) (AID 2283374);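 further: activity means loss of bound radioligand signal relative to DMSO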
Summary of the method: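 Cell-free radioligand binding to extracted human DAT protein, read 1 h after dosing by filter-based scintillation counting. Loss of specific binding scored against DMSO baseline; primary screen in duplicate at 25 uM, actives then run in concentration series.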

[2] = target: Retinoic acid receptor RXR-alpha (Homo sapiens) (UniProt P19793); assay: OT_NURR1_NURR1RXRa_0480: Odyssey Thera (OT) 8-hour HEK293T Protein Complementation Assay for Nurr1/retinoid X receptor (RXR) (AID 2283385)
Summary of the method: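 HEK293T cells expressing Nurr1 and RXRα fused to reporter fragments were dosed with compound for 8 hours. Complex formation was read as fluorescence intensity and analysed as gain of signal against DMSO as baseline.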

[3] = target: Retinoic acid receptor RXR-alpha (Homo sapiens) (UniProt P19793); assay: OT_NURR1_NURR1RXRa_1440: Odyssey Thera (OT) 24-hour HEK293T Protein Complementation Assay for Nurr1/retinoid X receptor (RXR) (AID 2283386)
Summary of the method: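 HEK293T cells were dosed with compound and read 24 h later by fluorescence intensity in a protein-fragment complementation format, where Nurr1–RXRα interaction reconstitutes a split reporter. Activity was fitted as gain of signal relative to DMSO baseline.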

[4] = target: Peroxisome proliferator-activated receptor gamma (Homo sapiens) (UniProt P37231); assay: OT_PPARg_PPARgSRC1_0480: Odyssey Thera (OT) 8-hour Protein-Complementation Assay for Peroxisome Proliferator-activated Receptor Gamma / SRC-1 Co-activator (AID 2283387);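 further: nuclear to cytoplasmic split Venus YFP fluorescence ratio reporting PPARg SRC-1 interaction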
Summary of the method: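 Split-YFP (IFP1/IFP2) PPARg/SRC-1 reporter, HEK293T, 37 °C, 5% CO2; 8 h compound; formaldehyde fix + Draq5; high-content imaging, N/C ratio, ≥350 cells/image, positive direction vs DMSO.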

[5] = target: Peroxisome proliferator-activated receptor gamma (Homo sapiens) (UniProt P37231); assay: OT_PPARg_PPARgSRC1_1440: Odyssey Thera (OT) 24-hour Protein-Complementation Assay for Peroxisome Proliferator-activated Receptor Gamma/ SRC-1 Co-activator (AID 2283388);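 further: nuclear to cytoplasmic ratio of reconstituted Venus YFP fluorescence in fixed imaged cells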
Summary of the method: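 Cells carrying the PPARg/SRC-1 fragment-complementation reporter receive compound for 24 hours, are fixed and counterstained with Draq5, then imaged. Increased nuclear relative to cytoplasmic YFP fluorescence above DMSO baseline indicates binding activity.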

[6] = target: rat Serotonin Transporter (SERT), Slc6a4 (gene 25553) (UniProt P31652); assay: NVS_TR_rSERT: NovaScreen (NVS) Transporter Assay for rat Serotonin Transporter (SERT) (AID 2283375)
Summary of the method: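 Using rat forebrain membrane SERT, test chemicals compete with a radioligand for 1 hour, and bound counts are taken by filter-based scintillation. Screening starts at 25 uM in duplicate, followed by concentration series for actives.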

[7] = target: Estrogen receptor beta (Homo sapiens) (UniProt Q92731); assay: OT_ER_ERbERb_1440: Odyssey Thera (OT) 24-hour HEK293T Protein-Complementation Assay for Estrogen Receptor-beta/-beta Homodimer (AID 2283380);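 further: fluorescence gain from ER beta LBD homodimer complementation read by laser scanning cytometry; scored as signal increase over DMSO baseline for both agonists and antagonists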
Summary of the method: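 HEK293T cells stably expressing human ER-beta LBD (aa 310-547) PCA homodimer pair, dosed 24 h; formaldehyde-fixed, Draq5-stained. Readout: increase in nuclear (agonist) or nuclear plus cytoplasmic (antagonist) fluorescence intensity versus DMSO, gain-of-signal fitting.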

[8] = target: Estrogen receptor (Homo sapiens) (UniProt P03372); assay: OT_ERa_GFPERaERE_0480: Odyssey Thera (OT) 8-hour HeLa Transcription Induction Assay for Estrogen Receptor (AID 2283381; active means hit-call score of the fitted dose curve at least 0.9, where 1 is the maximum; inactive means score below 0.9)
Summary of the method: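 HeLa cells dosed with compound and imaged by fluorescence microscopy at 8 h; GFP induction from an ERE reporter quantified by high-content image analysis and fitted as gain of signal against DMSO baseline.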

[9] = target: Bile acid receptor (Homo sapiens) (UniProt Q96RI1); assay: OT_FXR_FXRSRC1_0480: Odyssey Thera (OT) 8-hour HEK293T Protein-Complementation Assay for Farnesoid X receptor/SRC-1 Co-activator (AID 2283383)
Summary of the method: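 HEK293T cells expressing FXR and SRC-1 fused to reporter fragments were dosed with compound for 8 h; fluorescence from the reconstituted reporter marked co-activator recruitment. Gain of signal was fitted against the DMSO baseline.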

[10] = CEETOX_H295R_11DCORT: CeeTox H295R High-throughput Steroidogenesis Assay for 11-Deoxycortisol (11DCORT) (AID 2283432; active means hit-call score of the fitted dose curve at least 0.9, where 1 is the maximum; inactive means score below 0.9;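 on AC50: 11-deoxycortisol secreted into the medium measured by LC-MS/MS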); settings: actives raise or lower the signal
Summary of the method: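 Steroidogenesis in human H295R cells: 48 h chemical exposure after forskolin priming, 11-deoxycortisol measured by LC-MS/MS.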

[11] = CEETOX_H295R_OHPREG: CeeTox H295R High-throughput Steroidogenesis Assay for OH-Pregnenolone (OHPREG) (AID 2283434; active means hit-call score of the fitted dose curve at least 0.9, where 1 is the maximum; inactive means score below 0.9); settings: actives raise or lower the signal
Summary of the method: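 Human adrenal H295R cells were prestimulated 48 h with 10 uM forskolin, then exposed 48 h to chemical in 0.1% DMSO. Medium 17alpha-hydroxypregnenolone was quantified by HPLC-MS/MS after MTBE extraction; bidirectional fitting versus DMSO baseline.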

[12] = target: human Norepinephrine Transporter (NET), SLC6A2 (gene 6530) (UniProt P23975); assay: NVS_TR_hNET: NovaScreen (NVS) Transporter Assay for human Norepinephrine Transporter (NET) (AID 2283377);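 further: cell-free membrane protein extracted from CHO cells expressing human NET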
Summary of the method: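 Radioligand binding to human NET in cell-free CHO-derived protein preparations, read by filter-based scintillation counting 1 hour after dosing. Loss of signal versus DMSO baseline indicated displacement; primary screening in duplicate at 25 uM, actives then titrated.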

[13] = target: Agonist Androgen Response Element (ARE), AR (gene 367) (UniProt P10275); assay: OT_AR_ARELUC_AG_1440: Odyssey Thera (OT) 24-hour CHO-K1 Luciferase Assay for Agonist Androgen Response Element (ARE) (AID 2283379)
Summary of the method: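 Seed CHO-K1 cells; dose compounds for 24 h; add D-luciferin plus ATP in PBS; read luminescence. Signal increase relative to vehicle defines agonist activity, with at least 3 replicate wells per sample.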

[14] = target: Peroxisome proliferator-activated receptor gamma (Homo sapiens) (UniProt P37231); assay: NVS_NR_hPPARg: NovaScreen (NVS) Nuclear Receptor Binding Assay for human Peroxisome Proliferator-activated Receptor gamma (PPARg) (AID 2283370)
Summary of the method: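 Extracted receptor protein, cell-free; compound incubated 2 h then fluorescence polarization read. Baseline: DMSO. Actives from 25 uM duplicate screen re-run across concentrations.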

[15] = target: mouse Estrogen Receptor alpha (Era), Esr1 (gene 13982) (UniProt P19785); assay: NVS_NR_mERa: NovaScreen (NVS) Nuclear Receptor Binding Assay for mouse Estrogen Receptor alpha (Era) (AID 2283378);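 further: hit means loss of bound radioligand signal relative to DMSO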
Summary of the method: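 Measurements come from scintillation counting after filtration, taken 18 hours after chemicals were added to a cell-free mouse Era preparation with radioligand. Screening was duplicate at 25 uM, with concurrent positive and negative controls and confirmatory concentration series for actives.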

Measured: AC50

Sequence of Bile acid receptor (Homo sapiens) (Q96RI1 whole entry, looked up, the tested form may be a part): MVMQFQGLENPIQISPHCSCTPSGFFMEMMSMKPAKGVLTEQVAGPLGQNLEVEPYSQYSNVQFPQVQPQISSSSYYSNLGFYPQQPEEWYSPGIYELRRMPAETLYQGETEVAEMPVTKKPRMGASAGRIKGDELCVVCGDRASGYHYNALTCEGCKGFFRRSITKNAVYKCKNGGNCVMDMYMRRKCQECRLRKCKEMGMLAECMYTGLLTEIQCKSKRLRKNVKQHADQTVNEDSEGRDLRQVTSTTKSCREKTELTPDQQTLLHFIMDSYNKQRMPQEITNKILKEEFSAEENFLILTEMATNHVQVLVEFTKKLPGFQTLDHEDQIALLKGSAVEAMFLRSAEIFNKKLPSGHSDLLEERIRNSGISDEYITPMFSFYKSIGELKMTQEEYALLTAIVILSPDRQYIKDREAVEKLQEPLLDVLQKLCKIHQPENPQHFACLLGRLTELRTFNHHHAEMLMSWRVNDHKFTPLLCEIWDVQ
Sequence of mouse Estrogen Receptor alpha (Era), Esr1 (gene 13982) (P19785 whole entry, looked up): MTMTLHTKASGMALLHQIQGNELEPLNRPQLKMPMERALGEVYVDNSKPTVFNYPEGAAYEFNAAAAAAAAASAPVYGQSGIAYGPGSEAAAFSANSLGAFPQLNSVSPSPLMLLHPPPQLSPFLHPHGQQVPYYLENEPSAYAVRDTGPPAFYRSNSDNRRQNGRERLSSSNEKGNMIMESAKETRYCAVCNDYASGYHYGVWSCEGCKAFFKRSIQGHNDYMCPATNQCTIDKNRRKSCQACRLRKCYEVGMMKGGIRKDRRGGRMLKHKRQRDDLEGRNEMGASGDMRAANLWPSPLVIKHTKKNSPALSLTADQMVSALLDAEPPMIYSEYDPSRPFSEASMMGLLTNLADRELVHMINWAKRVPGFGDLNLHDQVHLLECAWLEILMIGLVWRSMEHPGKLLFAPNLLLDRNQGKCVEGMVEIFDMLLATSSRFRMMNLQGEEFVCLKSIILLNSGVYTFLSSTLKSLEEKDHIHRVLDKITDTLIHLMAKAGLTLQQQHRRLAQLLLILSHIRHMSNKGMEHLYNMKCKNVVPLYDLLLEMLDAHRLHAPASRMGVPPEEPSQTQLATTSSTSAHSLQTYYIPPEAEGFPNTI
Sequence of Estrogen receptor (Homo sapiens) (P03372 whole entry, looked up): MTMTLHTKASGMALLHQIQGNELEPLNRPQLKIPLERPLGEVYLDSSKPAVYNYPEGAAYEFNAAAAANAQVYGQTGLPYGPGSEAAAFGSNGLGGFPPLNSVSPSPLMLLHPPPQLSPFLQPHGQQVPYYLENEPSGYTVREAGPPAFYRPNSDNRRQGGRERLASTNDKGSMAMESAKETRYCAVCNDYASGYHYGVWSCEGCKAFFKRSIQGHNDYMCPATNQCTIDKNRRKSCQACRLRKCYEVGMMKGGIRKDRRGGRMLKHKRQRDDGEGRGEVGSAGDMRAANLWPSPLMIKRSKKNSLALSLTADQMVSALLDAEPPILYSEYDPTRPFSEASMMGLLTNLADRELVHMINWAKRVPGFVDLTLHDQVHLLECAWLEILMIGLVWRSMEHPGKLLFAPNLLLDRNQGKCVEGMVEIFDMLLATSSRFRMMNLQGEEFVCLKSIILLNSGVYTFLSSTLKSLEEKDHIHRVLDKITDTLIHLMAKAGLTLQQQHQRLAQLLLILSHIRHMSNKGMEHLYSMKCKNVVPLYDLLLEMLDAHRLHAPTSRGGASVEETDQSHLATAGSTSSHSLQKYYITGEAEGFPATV
Sequence of Estrogen receptor beta (Homo sapiens) (Q92731 whole entry, looked up, the tested form may be a part): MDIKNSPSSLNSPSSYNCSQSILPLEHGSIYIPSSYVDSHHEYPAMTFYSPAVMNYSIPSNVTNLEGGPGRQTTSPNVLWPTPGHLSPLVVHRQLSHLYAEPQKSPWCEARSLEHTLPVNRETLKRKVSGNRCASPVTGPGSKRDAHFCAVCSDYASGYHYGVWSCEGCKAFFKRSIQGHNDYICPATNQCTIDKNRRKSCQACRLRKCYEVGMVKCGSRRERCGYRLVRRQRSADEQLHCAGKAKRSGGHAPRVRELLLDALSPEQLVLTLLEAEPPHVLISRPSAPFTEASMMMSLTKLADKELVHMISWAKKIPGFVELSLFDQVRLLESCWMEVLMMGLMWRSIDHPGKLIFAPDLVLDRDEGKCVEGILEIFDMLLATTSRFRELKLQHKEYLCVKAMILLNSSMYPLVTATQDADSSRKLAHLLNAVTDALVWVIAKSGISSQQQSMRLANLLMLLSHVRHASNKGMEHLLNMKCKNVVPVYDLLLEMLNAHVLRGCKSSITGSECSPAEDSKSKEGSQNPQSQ
Sequence of human Dopamine Transporter (DAT), SLC6A3 (gene 6531) (Q01959 whole entry, looked up): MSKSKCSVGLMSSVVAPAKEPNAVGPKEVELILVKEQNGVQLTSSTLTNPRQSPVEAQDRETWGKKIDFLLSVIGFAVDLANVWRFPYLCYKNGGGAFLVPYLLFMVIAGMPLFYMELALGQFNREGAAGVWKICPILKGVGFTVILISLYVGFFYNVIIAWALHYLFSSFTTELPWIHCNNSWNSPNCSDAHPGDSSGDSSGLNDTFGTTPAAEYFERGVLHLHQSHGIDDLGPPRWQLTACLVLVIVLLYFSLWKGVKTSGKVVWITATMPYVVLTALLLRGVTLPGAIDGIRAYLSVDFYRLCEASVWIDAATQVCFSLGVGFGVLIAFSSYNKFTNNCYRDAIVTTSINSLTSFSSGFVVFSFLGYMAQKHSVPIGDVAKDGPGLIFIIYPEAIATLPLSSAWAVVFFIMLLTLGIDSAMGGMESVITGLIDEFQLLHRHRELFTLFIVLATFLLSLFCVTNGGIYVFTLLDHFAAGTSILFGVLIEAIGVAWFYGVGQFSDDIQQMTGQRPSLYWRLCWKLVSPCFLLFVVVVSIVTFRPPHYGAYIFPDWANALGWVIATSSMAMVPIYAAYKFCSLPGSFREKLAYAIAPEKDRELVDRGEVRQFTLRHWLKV
Sequence of Retinoic acid receptor RXR-alpha (Homo sapiens) (P19793 whole entry, looked up, the tested form may be a part): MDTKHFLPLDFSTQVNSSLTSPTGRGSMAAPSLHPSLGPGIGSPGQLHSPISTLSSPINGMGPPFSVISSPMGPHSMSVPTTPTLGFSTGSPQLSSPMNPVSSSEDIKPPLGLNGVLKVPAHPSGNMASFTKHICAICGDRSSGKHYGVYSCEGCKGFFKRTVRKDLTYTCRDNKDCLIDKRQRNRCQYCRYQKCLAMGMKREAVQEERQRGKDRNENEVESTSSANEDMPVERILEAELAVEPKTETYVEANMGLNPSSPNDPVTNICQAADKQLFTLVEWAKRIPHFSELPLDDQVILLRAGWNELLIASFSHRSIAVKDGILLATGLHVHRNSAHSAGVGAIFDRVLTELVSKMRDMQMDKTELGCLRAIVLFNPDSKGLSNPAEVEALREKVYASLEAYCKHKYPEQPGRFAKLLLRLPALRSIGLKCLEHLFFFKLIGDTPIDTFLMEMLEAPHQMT
Sequence of Peroxisome proliferator-activated receptor gamma (Homo sapiens) (P37231 whole entry, looked up, the tested form may be a part): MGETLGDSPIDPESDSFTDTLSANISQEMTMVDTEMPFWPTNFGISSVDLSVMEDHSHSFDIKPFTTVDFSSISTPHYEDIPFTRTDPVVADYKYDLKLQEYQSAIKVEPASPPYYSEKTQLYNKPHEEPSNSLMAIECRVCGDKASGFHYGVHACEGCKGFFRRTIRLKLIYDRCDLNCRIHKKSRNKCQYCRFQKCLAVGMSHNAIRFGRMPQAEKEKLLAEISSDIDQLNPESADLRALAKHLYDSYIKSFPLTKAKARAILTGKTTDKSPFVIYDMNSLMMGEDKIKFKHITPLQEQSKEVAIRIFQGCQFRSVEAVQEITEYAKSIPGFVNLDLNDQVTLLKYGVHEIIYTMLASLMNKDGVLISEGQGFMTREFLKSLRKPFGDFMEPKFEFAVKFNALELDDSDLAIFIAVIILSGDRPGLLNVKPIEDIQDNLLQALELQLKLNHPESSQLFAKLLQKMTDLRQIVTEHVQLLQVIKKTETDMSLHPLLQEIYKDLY
Sequence of Agonist Androgen Response Element (ARE), AR (gene 367) (P10275 whole entry, looked up): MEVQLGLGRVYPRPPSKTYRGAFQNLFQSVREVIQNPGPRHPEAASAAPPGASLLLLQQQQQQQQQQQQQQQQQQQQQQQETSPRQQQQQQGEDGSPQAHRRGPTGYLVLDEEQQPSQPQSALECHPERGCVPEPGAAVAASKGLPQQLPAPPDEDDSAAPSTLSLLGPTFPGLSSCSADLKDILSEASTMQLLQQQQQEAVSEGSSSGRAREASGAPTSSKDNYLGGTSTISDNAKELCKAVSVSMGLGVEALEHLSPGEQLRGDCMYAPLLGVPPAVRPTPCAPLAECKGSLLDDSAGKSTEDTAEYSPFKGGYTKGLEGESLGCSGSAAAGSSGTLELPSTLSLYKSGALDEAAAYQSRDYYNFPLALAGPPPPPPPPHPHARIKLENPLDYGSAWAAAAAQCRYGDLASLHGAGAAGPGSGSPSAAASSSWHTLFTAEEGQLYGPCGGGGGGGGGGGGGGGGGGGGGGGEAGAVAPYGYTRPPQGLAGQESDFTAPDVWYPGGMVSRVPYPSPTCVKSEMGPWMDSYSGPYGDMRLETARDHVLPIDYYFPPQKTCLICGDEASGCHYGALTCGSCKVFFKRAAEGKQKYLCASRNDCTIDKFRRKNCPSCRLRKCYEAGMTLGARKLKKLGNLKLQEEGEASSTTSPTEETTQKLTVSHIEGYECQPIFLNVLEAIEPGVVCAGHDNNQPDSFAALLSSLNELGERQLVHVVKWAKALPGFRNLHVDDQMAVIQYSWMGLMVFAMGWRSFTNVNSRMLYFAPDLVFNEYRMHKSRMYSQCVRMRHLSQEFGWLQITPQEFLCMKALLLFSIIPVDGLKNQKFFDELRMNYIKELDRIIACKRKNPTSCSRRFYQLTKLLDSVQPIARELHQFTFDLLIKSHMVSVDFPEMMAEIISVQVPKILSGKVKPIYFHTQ

Cc1ccc(O)c(C(C)(C)C)c1
inactive: [3] | [4] | [5]
active: [1] 25 µM | [2] 50 µM

CN(CCOc1ccc(CC2SC(=O)NC2=O)cc1)c1ccccn1 (stereo unspecified)
active: [6] 2.07 µM

NCCCN1CCOCC1
inactive: [7] | [8] | [9] | [2] | [4] | [5]

Cc1cccc(C)c1C
inactive: [6] | [10] | [11]

COc1cc2ncnc(Nc3cccc(Cl)c3)c2cc1OC
active: [12] 1.77 µM
inactive: [10] | [11]

CCCCc1ccc(N)cc1
inactive: [7] | [8] | [3] | [4] | [5]

C[Si](O[Si](C)(C)C)O[Si](C)(C)C
inactive: [13] | [7] | [2] | [3] | [4] | [5]

OC1OC[C@@H](O)[C@H](O)[C@H]1O (stereo partly specified)
inactive: [14] | [7] | [2] | [3] | [4] | [5]

O=C(Oc1ccccc1)c1ccc(O)cc1
inactive: [14] | [3] | [4] | [5]
active: [7] 4.86 µM

O=C(Cl)c1cccc(C(=O)Cl)c1
inactive: [1] | [7] | [2] | [4] | [5]

O=C1c2ccccc2C(=O)N1SC1CCCCC1
inactive: [15] | [7] | [8]

CCCc1c(OCCCOc2ccc(OCC(=O)O)cc2)ccc(C(C)=O)c1O
inactive: [15]

CNC[C@H](O)c1cccc(O)c1
active: [1] 25 µM

CCCCCC(CO)CCC (stereo unspecified)
inactive: [14] | [7] | [2] | [3] | [4] | [5]

CCN(CC)c1ccc2c(-c3ccccc3C(=O)O)c3ccc(=[N+](CC)CC)cc-3oc2c1
active: [7] 12.2 µM | [9] 35.2 µM | [2] 12.7 µM | [3] 16.1 µM | [4] 12.2 µM | [5] 12 µM
inactive: [8]

c1cc(C(c2ccc(OCC3CO3)cc2)c2ccc(OCC3CO3)cc2)ccc1OCC1CO1 (stereo unspecified)
inactive: [15]

CCCCCCCCC=O
inactive: [15] | [7] | [8] | [2] | [3] | [4] | [5]

CC1COc2ccccc2N1C(=O)C(Cl)Cl (stereo unspecified)
inactive: [7] | [8] | [2] | [4] | [5]
active: [15] 1.88 µM | [10] 25.2 µM | [11] 3.66 µM

Cc1cc(C2(c3cc(C)c(O)cc3C)OS(=O)(=O)c3ccccc32)c(C)cc1O
inactive: [15]

CCCOCC(C)O (stereo unspecified)
inactive: [13] | [4] | [5]

OCCOCCOCCOCCO
inactive: [7] | [8] | [2] | [3]

Nc1cc([N+](=O)[O-])ccc1Cl
inactive: [12] | [10] | [11]

CCCCC(CC)COC(=O)/C=C\C(=O)OCC(CC)CCCC (stereo unspecified)
inactive: [14] | [7] | [4] | [5]
active: [2] 7.85 µM | [3] 50 µM

CC1=CC(=O)NS(=O)(=O)O1
inactive: [7] | [2] | [3] | [4] | [5]

CC(=O)C=CC1=C(C)CCCC1(C)C
active: [2] 50 µM
inactive: [8] | [9] | [3] | [4] | [5]

CC1CC(OC(=O)c2ccccc2O)CC(C)(C)C1 (stereo unspecified)
active: [2] 92.8 µM
inactive: [4] | [5]

CC(C)=CCCC(C)CC=O (stereo unspecified)
inactive: [9] | [2] | [4] | [5]

CCCC1CCC(=O)O1 (stereo unspecified)
inactive: [2] | [4] | [5]

CCCCCCCCCCN
inactive: [7]
active: [2] 59.8 µM | [3] 78.2 µM

CCCCCOC(=O)CCC
inactive: [7] | [2] | [4] | [5]

CC(=O)OCCC(C)CC(C)(C)C (stereo unspecified)
inactive: [8] | [3] | [4] | [5]

CCCCCCCCCCC(CO)CCCCCCCC (stereo unspecified)
inactive: [3] | [4] | [5]

CCCCCCCCCCCCCCCCCC(=O)OCC(CC)CCCC (stereo unspecified)
inactive: [7] | [2] | [3] | [4] | [5]

C=CC(C)(O)CCC=C(C)CCC=C(C)C (stereo unspecified)
active: [9] 59.4 µM | [3] 50 µM
inactive: [7] | [2] | [5]

C=CCOc1nc(OCC=C)nc(OCC=C)n1
inactive: [2] | [3] | [4] | [5]
active: [7] 25.5 µM | [10] 25.9 µM | [11] 38.6 µM

CC1(C)[C@H](C(=O)OCc2cccc(Oc3ccccc3)c2)[C@@H]1C=C(Cl)Cl
inactive: [10] | [11]

O=C(O)c1ccc([N+](=O)[O-])cc1
inactive: [7] | [2] | [10] | [11]

CCCCCCCCCCCCN
inactive: [4] | [5]
active: [2] 11 µM | [3] 10.6 µM

NCCCCCCN
inactive: [2] | [4] | [5]

O=C(O)C[C@H](O)C[C@H](O)/C=C/c1c(C2CC2)nc2ccccc2c1-c1ccc(F)cc1
active: [10] 0.0625 µM | [11] 0.00206 µM

O=C1NC(=O)c2ccccc21
inactive: [9] | [2] | [3] | [4] | [5]

NCCNCCN
inactive: [7] | [3] | [4] | [5]

O=C(O)Cc1cccc2ccccc12
inactive: [4] | [5]

CCN(CC)CCOC(=O)c1ccc(N)cc1
inactive: [4] | [5]

— PubChem BioAssay (EPA / NIEHS)
